From the supplement of paper PMC6555819

How the values were obtained:
Assay in all cases: PBM binding z-score (relative to random genomic background probes); higher = stronger binding; sequences stand for … in GC…GCGATTGACAGCGTAGAATGAAGG
[1] = tested on: FXR:RXRa (NR concentration 270 nM, RXRa partner concentration 90 nM)
Procedure, shortened: (§1)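 Antibodies against each partner of ligand-free nuclear receptor dimers (one per run) detected binding on custom Agilent 4×180K protein-binding microarrays after 1 h incubation. The double-stranded probes had 34-nt variable regions carrying direct-repeat seeds, single-nucleotide variants, half-site ablations and random human genomic background sequences. Binding z-scores, from regression-normalized fluorescence, use the random background probes as reference.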

[2] = tested on: LXRa:RXRa (NR concentration 270 nM, RXRa partner concentration 90 nM)
Procedure, shortened: as §1

[3] = tested on: LXRa homodimer (NR concentration 270 nM)
Procedure, shortened: as §1

[4] = tested on: LXRb:RXRa (NR concentration 270 nM, RXRa partner concentration 90 nM)
Procedure, shortened: as §1

[5] = tested on: LXRb homodimer (NR concentration 270 nM)
Procedure, shortened: as §1

[6] = tested on: PPARa:RXRa (NR concentration 270 nM, RXRa partner concentration 90 nM)
Procedure, shortened: as §1

[7] = tested on: PPARg:RXRa (NR concentration 180 nM, RXRa partner concentration 90 nM)
Procedure, shortened: as §1

[8] = tested on: PPARg:RXRa 270nM:90nM, anti-RXR (NR concentration 270 nM, RXRa partner concentration 90 nM)
Procedure, shortened: as §1

[9] = tested on: PPARg:RXRa 30nM:10nM, anti-RXR (NR concentration 30 nM, RXRa partner concentration 10 nM)
Procedure, shortened: as §1

[10] = tested on: PPARg:RXRa 90nM:30nM, anti-RXR (NR concentration 90 nM, RXRa partner concentration 30 nM)
Procedure, shortened: as §1

[11] = tested on: PPARg:RXRa DBDmut IVT, anti-RXR (DBD mutation: RXRa K156A/R161A, NR concentration 270 nM, RXRa partner concentration 90 nM)
Procedure, shortened: as §1

[12] = tested on: PPARg:RXRa IVT, anti-PPARg (NR concentration 270 nM, RXRa partner concentration 90 nM)
Procedure, shortened: as §1

[13] = tested on: PPARg DBDmut:RXRa IVT, anti-PPARg (DBD mutation: PPARg1 K132A/R137A, NR concentration 270 nM, RXRa partner concentration 90 nM)
Procedure, shortened: as §1

[14] = tested on: PPARg DBDmut IVT, anti-PPARg (DBD mutation: PPARg1 K132A/R137A, NR concentration 270 nM)
Procedure, shortened: as §1

[15] = tested on: PPARg homodimer (NR concentration 180 nM)
Procedure, shortened: as §1

[16] = tested on: PXR:RXRa (NR concentration 270 nM, RXRa partner concentration 90 nM)
Procedure, shortened: as §1

[17] = tested on: PXR homodimer (NR concentration 270 nM)
Procedure, shortened: as §1

[18] = tested on: RARa:RXR (NR concentration 270 nM, RXRa partner concentration 90 nM)
Procedure, shortened: as §1

[19] = tested on: RARa homodimer (NR concentration 270 nM)
Procedure, shortened: as §1

[20] = tested on: RARb:RXRa (NR concentration 270 nM, RXRa partner concentration 90 nM)
Procedure, shortened: as §1

Q: With CCAGACAGGTGAAAGGTAAATCAGTCTGGTACGC as the sequence, how does the PBM binding z-score [1] read?
A: 0.431

Q: What about the PBM binding z-score [2] of the same sequence?
A: 0.642

Q: And the PBM binding z-score [3]?
A: -0.205

Q: And the PBM binding z-score [4]?
A: 0.749

Q: And the PBM binding z-score [5]?
A: -0.327

Q: What about the PBM binding z-score [6] of the same sequence?
A: 3.27

Q: What about the PBM binding z-score [7] of the same sequence?
A: 5.01

Q: And the PBM binding z-score [8]?
A: 5.7

Q: And the PBM binding z-score [9]?
A: 4

Q: What about the PBM binding z-score [10] of the same sequence?
A: 6.32

Q: What about the PBM binding z-score [11] of the same sequence?
A: 1.86

Q: What about the PBM binding z-score [12] of the same sequence?
A: 2.8

Q: What about the PBM binding z-score [13] of the same sequence?
A: 0.0874

Q: What about the PBM binding z-score [14] of the same sequence?
A: -1.06

Q: And the PBM binding z-score [15]?
A: 2.52

Q: What about the PBM binding z-score [16] of the same sequence?
A: 0.697

Q: And the PBM binding z-score [17]?
A: -0.183

Q: And the PBM binding z-score [18]?
A: 1.67

Q: What about the PBM binding z-score [19] of the same sequence?
A: 0.663

Q: And the PBM binding z-score [20]?
A: 1.04

Q: Which results are given for CATACAGGGTCAGCTAGGCCACAGTAGGGACGGC?
A: PBM binding z-score [1]: 4.61; PBM binding z-score [2]: 3.07; PBM binding z-score [3]: -0.102; PBM binding z-score [4]: 2.31; PBM binding z-score [5]: 0.444; PBM binding z-score [6]: 4.29; PBM binding z-score [7]: 3.75; PBM binding z-score [8]: 3.32; PBM binding z-score [9]: 0.994; PBM binding z-score [10]: 2.01; PBM binding z-score [11]: 1.06; PBM binding z-score [12]: 2.82; PBM binding z-score [13]: 0.893; PBM binding z-score [14]: 0.0227; PBM binding z-score [15]: 2.12; PBM binding z-score [16]: 2.51; PBM binding z-score [17]: 0.181; PBM binding z-score [18]: 3.4; PBM binding z-score [19]: 0.445; PBM binding z-score [20]: 4.17

Q: For TGAATGAGGTTAAAGATCAGGTAACGTGGCGTCG, which PBM binding z-score [1] is on record?
A: 3.32

Q: What about the PBM binding z-score [2] of the same sequence?
A: 2.73

Q: What about the PBM binding z-score [3] of the same sequence?
A: -0.204

Q: What about the PBM binding z-score [4] of the same sequence?
A: 1.82

Q: And the PBM binding z-score [5]?
A: 0.134

Q: What about the PBM binding z-score [6] of the same sequence?
A: 4.75

Q: And the PBM binding z-score [7]?
A: 5.6

Q: And the PBM binding z-score [8]?
A: 5.96

Q: What about the PBM binding z-score [9] of the same sequence?
A: 4.89

Q: And the PBM binding z-score [10]?
A: 6.01

Q: What about the PBM binding z-score [11] of the same sequence?
A: 2.2

Q: What about the PBM binding z-score [12] of the same sequence?
A: 3.62

Q: And the PBM binding z-score [13]?
A: 0.604

Q: And the PBM binding z-score [14]?
A: 0.742

Q: And the PBM binding z-score [15]?
A: 0.811

Q: And the PBM binding z-score [16]?
A: 2.19

Q: What about the PBM binding z-score [17] of the same sequence?
A: 0.0433

Q: What about the PBM binding z-score [18] of the same sequence?
A: 3.18

Q: What about the PBM binding z-score [19] of the same sequence?
A: 0.33

Q: What about the PBM binding z-score [20] of the same sequence?
A: 2.01

Q: With CAAACAAGGTCAAGGTCAAAGTCGGTTTGTGCCA as the sequence, how does the PBM binding z-score [3] read?
A: 4.84

Q: And the PBM binding z-score [5]?
A: 2.25

Q: What about the PBM binding z-score [6] of the same sequence?
A: 6.38

Q: And the PBM binding z-score [7]?
A: 7.93

Q: What about the PBM binding z-score [8] of the same sequence?
A: 7.31

Q: What about the PBM binding z-score [9] of the same sequence?
A: 4.7

Q: And the PBM binding z-score [10]?
A: 6.55

Q: What about the PBM binding z-score [11] of the same sequence?
A: 5.99

Q: And the PBM binding z-score [12]?
A: 6.6

Q: What about the PBM binding z-score [13] of the same sequence?
A: 3.37

Q: What about the PBM binding z-score [14] of the same sequence?
A: 1.15

Q: And the PBM binding z-score [15]?
A: 4.82

Q: What about the PBM binding z-score [17] of the same sequence?
A: 3

Q: What about the PBM binding z-score [18] of the same sequence?
A: 6.86

Q: And the PBM binding z-score [19]?
A: 2.95

Q: Which PBM binding z-score [1] does the source give for TCGAGTAGGTTAGGGGTATTCAGAATGGCGTCGA here?
A: 0.347

Q: And the PBM binding z-score [2]?
A: 0.298

Q: And the PBM binding z-score [3]?
A: -0.105

Q: What about the PBM binding z-score [4] of the same sequence?
A: 1.01

Q: And the PBM binding z-score [5]?
A: -0.0483

Q: And the PBM binding z-score [6]?
A: 1.66

Q: What about the PBM binding z-score [7] of the same sequence?
A: 2.37

Q: What about the PBM binding z-score [8] of the same sequence?
A: 3.55

Q: What about the PBM binding z-score [9] of the same sequence?
A: 2.28

Q: And the PBM binding z-score [10]?
A: 2.99

Q: What about the PBM binding z-score [11] of the same sequence?
A: 2.5

Q: What about the PBM binding z-score [12] of the same sequence?
A: 2.26

Q: And the PBM binding z-score [13]?
A: 0.429

Q: And the PBM binding z-score [14]?
A: 0.6

Q: And the PBM binding z-score [15]?
A: 0.948

Q: What about the PBM binding z-score [16] of the same sequence?
A: 0.383

Q: And the PBM binding z-score [17]?
A: 0.362

Q: And the PBM binding z-score [18]?
A: 0.00419

Q: What about the PBM binding z-score [19] of the same sequence?
A: 0.176

Q: And the PBM binding z-score [20]?
A: 0.589

Q: What does the source list for ACTCGGAGGAGAAAGGTCAGAGCTACGCCAGTGA?
A: PBM binding z-score [1]: 2.6; PBM binding z-score [2]: 3.16; PBM binding z-score [3]: 0.746; PBM binding z-score [4]: 2.72; PBM binding z-score [5]: -0.215; PBM binding z-score [6]: 3.8; PBM binding z-score [7]: 3.76; PBM binding z-score [8]: 4.3; PBM binding z-score [9]: 2.61; PBM binding z-score [10]: 4.29; PBM binding z-score [11]: 0.262; PBM binding z-score [12]: 1.73; PBM binding z-score [13]: -0.454; PBM binding z-score [14]: -0.291; PBM binding z-score [15]: 2.29; PBM binding z-score [16]: 3.09; PBM binding z-score [17]: 0.0761; PBM binding z-score [18]: 3.7; PBM binding z-score [19]: 1.26; PBM binding z-score [20]: 3.93
